How the values were obtained:
Settings in all cases: concentration: 1 μM, replicates: in singlicate; n = 1
MYLK4 = tested on: MYLK4
MYLK = tested on: MYLK
MYO3A = tested on: MYO3A
MYO3B = tested on: MYO3B
NDR1 = tested on: T1, NDR1
T1 construct: gene STK38

NDR2 = tested on: NDR2
NEK10 = tested on: NEK10
NEK11 = tested on: NEK11
NEK1 = tested on: NEK1
NEK2 = tested on: NEK2
NEK3 = tested on: NEK3
NEK4 = tested on: NEK4
NEK5 = tested on: NEK5
NEK6 = tested on: NEK6
NEK7 = tested on: NEK7
NEK9 = tested on: NEK9
NIK = tested on: T2, NIK
T2 construct: gene MAP3K14

NIM1 = tested on: T3, NIM1
T3 construct: gene MGC42105

NLK = tested on: NLK
OSR1 = tested on: T4, OSR1
T4 construct: gene OXSR1
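Note: KINOMEscan kinase panel screen.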

SMILES | %Inh (MYLK4) [%] | %Inh (MYLK) [%] | %Inh (MYO3A) [%] | %Inh (MYO3B) [%] | %Inh (NDR1) [%] | %Inh (NDR2) [%] | %Inh (NEK10) [%] | %Inh (NEK11) [%] | %Inh (NEK1) [%] | %Inh (NEK2) [%] | %Inh (NEK3) [%] | %Inh (NEK4) [%] | %Inh (NEK5) [%] | %Inh (NEK6) [%] | %Inh (NEK7) [%] | %Inh (NEK9) [%] | %Inh (NIK) [%] | %Inh (NIM1) [%] | %Inh (NLK) [%] | %Inh (OSR1) [%]
C[C@@H]1CCN(C(=O)CO)C[C@@H]1N(C)c1ncnc2[nH]ccc12 | 0 | 3 | 0 | 0 | 6 | 14 | 48 | 0 | 0 | 0 | 38 | 0 | 1 | 0 | 0 | 0 | 0 | 0 | 100 | 0
O=C(CCO)NCCn1ccc2ncnc(Nc3ccc(Oc4cccc(C(F)(F)F)c4)c(Cl)c3)c21 | 6 | 0 | 0 | 3 | 20 | 0 | 0 | 0 | 0 | 0 | 18 | 0 | 0 | 0 | 0 | 0 | 6 | 0 | 0 | 0
CC(C)(C)OC(=O)NC1CCCN(c2cc(-c3ccc4c(N)n[nH]c4c3)nc(N)n2)C1 (stereo not shown) [GSK2286096] | 0 | 0 | 0 | 0 | 21 | 0 | 0 | 0 | 0 | 7 | 3 | 13 | 2 | 0 | 0 | 2 | 0 | 9 | 27 | 0
COc1ccc(NC(=O)c2ccc(-c3cc(-c4nnc(C)o4)ccc3C)cc2)cc1 [GW595885] | 0 | 14 | 16 | 16 | 12 | 0 | 16 | 0 | 0 | 0 | 5 | 19 | 4 | 0 | 0 | 0 | 0 | 20 | 10 | 14
Cl.Cl.c1ccc(-c2cc3ccncc3cc2OC2CCNCC2)cc1 [GSK1122999] | 21 | 25 | 10 | 0 | 0 | 0 | 24 | 0 | 0 | 17 | 0 | 2 | 22 | 0 | 4 | 28 | 3 | 12 | 15 | 8

Reference: publication PMC5540273 (PLoS ONE, 2017)
